Screens as filed in PubChem.
Sampled rows, rich in hits. Any-hit rate of the full collection: about 2.4%.
D2 ag-1: activates the human D2 dopamine receptor | P14416 | DiscoveRx PathHunter D2 beta-arrestin, luminescence, 90 min; 100% = 57 uM dopamine signal | activation, % (no concentration beside the values) | 360,000 tested, 0.084% active | AID 624465; in the data active = activation above about 40%; inconclusive = between about 15% and that limit
Target sequence (P14416 whole entry, looked up): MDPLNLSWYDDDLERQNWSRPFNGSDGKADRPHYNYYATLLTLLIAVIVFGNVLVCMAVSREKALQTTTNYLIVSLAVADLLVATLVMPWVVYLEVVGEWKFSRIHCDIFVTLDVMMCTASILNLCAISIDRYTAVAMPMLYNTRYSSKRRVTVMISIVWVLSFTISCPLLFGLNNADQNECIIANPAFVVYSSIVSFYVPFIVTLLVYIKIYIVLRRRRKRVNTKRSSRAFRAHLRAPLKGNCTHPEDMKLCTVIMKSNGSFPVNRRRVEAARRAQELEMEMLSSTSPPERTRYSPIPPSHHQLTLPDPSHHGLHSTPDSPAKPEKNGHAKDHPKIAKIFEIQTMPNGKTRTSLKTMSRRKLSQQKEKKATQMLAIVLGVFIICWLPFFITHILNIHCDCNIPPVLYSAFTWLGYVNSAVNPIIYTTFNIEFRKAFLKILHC
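Agonist mode: compounds alone added to overnight-plated D2 PathHunter cells for 90 min at 37 C, with 57 uM final dopamine (EC100) defining full response. Beta-arrestin recruitment detected by chemiluminescent reagent, read after 1 h at ambient temperature.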
D2 ag-2: agonists of human D2 dopamine receptor | activation, % at 2 µM | HEK293 T-REx D2 cells, calcium flux agonist mode | 340,000 tested, 0.53% active | P14416;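 active = activation over 3 SD above normal in the single-dose calcium agonist read, cut at about 30% in these data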; note: 0% is about no effect
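Tetracycline-induced HEK293 Trex cells with D2 receptor force-coupled to calcium signaling, plated overnight at 30 C and loaded with no-wash calcium dye. Calcium flux read kinetically for 180 s after compound addition; responses flag agonists.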
D2 antagonist: D2 dopamine receptor (human) antagonism. P14416. HEK293 TREx D2 cells, calcium flux, dopamine EC80. inhibition, % at 10 µM. 340,000 tested, 2% active; in the data active = inhibition above about 30%; inactive = below that, where a call was filed; note: 0% is about no effect
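Measurement of antagonist activity uses fluorescent calcium dye in inducible HEK293 T-REx D2 cells: 10 s baseline, compound addition with 180 s read, EC80 dopamine addition with a further 180 s read.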
D2 PAM-1: positive allosteric modulators of human D2 dopamine receptor; potentiation, % (test concentration not listed); P14416; DiscoveRx D2 beta-arrestin cells, luminescence, 90 min; 100% = 57 uM dopamine signal; 360,000 tested, 0.23% active; AID 624464; in the data active = potentiation above about 50%; inconclusive = mostly about 30% to 49%
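PathHunter beta-arrestin assay in DiscoveRx D2 cells. Compounds were added with an EC20 of dopamine (50 nM final) for 90 min at 37 deg C. Luminescence was read 1 h after detection reagent, with 57 uM dopamine as the EC100 control.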
D2 PAM-2: positively modulates the human D2 dopamine receptor allosterically. HEK293 T-REx D2, calcium flux, EC20 dopamine potentiation. potentiation, % at 10 µM. 340,000 tested, 0.34% active. AID 485347;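 active = potentiation over 3 SD above the plate norm, cut at about 30% in these data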; note: 0% is about no effect
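Calcium flux readout, no-wash dye, 1 read/s. Inducible HEK293 Trex D2 line, overnight 30 C. Compound alone 180 s (agonist flags), then EC20 dopamine, another 180 s to score potentiation.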
Numbers without * were called inactive; ? = inconclusive; . = no result shown.

SMILES | D2 ag-1 | D2 ag-2 | D2 antagonist | D2 PAM-1 | D2 PAM-2
N#C/C(=C1\C(=O)Nc2c(Cl)cc(Cl)cc21)c1nnc2n1CCCCC2 | 6 | . | . | 67* | .
CCCN1CCC(NC(=O)Nc2cc(Cl)ccc2OC)CC1 | -19 | 1 | 85* | 4 | -39
CCOc1ccccc1C(=O)Oc1c(S(=O)(=O)c2ccc(C)cc2)c(C)nn1-c1ccccc1 | . | -1 | . | . | 0
O=C(Oc1cccc(Oc2ccccc2)c1)N1CCOCC1 | 0 | -1 | 41* | -5 | 7
Cc1ccc(Cl)cc1N1CCN(C(=O)COc2cc(=O)n(C)c3ccccc23)CC1 | . | . | . | . | 1
c1ccc(CN2CCC3(CCCc4ccccc43)CC2)cc1 | -1 | 0 | 43* | -25 | -13
O=c1[nH]nc(CNc2ccc(C(F)(F)F)cc2)c2ccccc12 | 6 | 1 | 0 | 1 | 7
CC1CC(C)CN(CCOCCSc2ccc(Cl)cc2)C1 (centres undefined) | 1 | -1 | 65* | -5 | -25
CCOc1cccc(/C(O)=C2/C(=O)C(=O)N(Cc3cccnc3)C2c2ccco2)c1 (centres undefined) | -3 | 1 | -8 | -5 | -3
CCCCc1ccc(NC(=S)NCCO)cc1 | 1 | 0 | 31* | -8 | 13
Cn1cccc1/C=N/N1CCN(c2ccccn2)CC1 | 4 | 31* | 25 | -3 | -8
Cn1cc(C(=O)NC2CCCCCC2)c(=O)c2cc(S(=O)(=O)N3CCCC3)ccc21 | -5 | 3 | 3 | -14 | -1
CCOC(=O)N1CCC(N2CCN(S(=O)(=O)CC)CC2)CC1 | 2 | 0 | -4 | -12 | -3
CN(c1ccccc1)c1nc(N)c([N+](=O)[O-])c(N2CCCCCC2)n1 | 0 | 0 | 6 | -12 | 4
Cc1ccc(Cl)cc1N1CCN(CCCNC(=O)Cn2ncc3c([nH]c4ccccc43)c2=O)CC1 | . | 1 | . | . | -20
C=CCC1c2cccc(C(=O)O)c2C(=O)N1c1cccc(OC)c1 (centres undefined) | -3 | 0 | -5 | -4 | 0
Cc1[nH]c(=O)c(C#N)cc1-c1csc(-c2ccccc2)n1 | -2 | 1 | 39* | -24 | -4
CCOc1ccc(C(=O)NCCn2cc(SCC(=O)Nc3ccccc3)c3ccccc32)cc1 | . | 2 | . | . | 17
Cc1ccc(CCNC(=O)c2c(C)oc3ncnc(N4CCOCC4)c23)cc1 | . | . | . | . | -8
CCOC(=O)c1cc(S(=O)(=O)NC2CCC(C)CC2)cn1C (centres undefined) | 3 | 0 | -10 | 1 | 99*
Cc1ccc2c(c1)c1c3n2CCN(C(=O)c2ccc(C(F)(F)F)cc2)C3CCC1 (centres undefined) | . | -1 | . | . | -4
COc1ccc(N=Cc2c(O)ccc3ccccc23)cc1 | 2 | 2 | -3 | -4 | 26
COc1ccccc1-n1c(=O)n(C)c2c(C(N)=O)nc(-c3cc(OC)c(OC)c(OC)c3)nc21 | . | 0 | . | . | 4
COc1cccc(-c2nnc(SCC(=O)NC3CCS(=O)(=O)C3)n2C)c1 (centres undefined) | 2 | 1 | 39* | -14 | -4
CC(C)CCn1c(=O)c2sccc2n2c(CCCC(=O)Nc3ccc(F)c(Cl)c3)nnc12 | . | 0 | . | . | -3
SMILES | D2 ag-1 | D2 ag-2 | D2 antagonist | D2 PAM-1 | D2 PAM-2
O=C(Nc1cccc(CNCCc2c[nH]c3ccccc23)c1)c1ccccc1Cl | -4 | 22 | 72* | -24 | -34
CCOC(=O)CSc1nc2ccccc2c(=O)n1CCc1ccc(OC)c(OC)c1 | . | 0 | . | . | 11
Cc1ccc(CNC(=O)c2cc(C3CC3)nc3c2cnn3C(C)C)cc1 | 2 | -1 | 39* | -43 | -37
COc1ccc(C(C)=O)cc1CC(=O)Nc1ccccc1-c1ccccc1 | -6 | -1 | -4 | 4 | 31*
O=S1(=O)CC(O)C(NCCO)C1 (centres undefined) | 1 | 1 | -48 | -2 | -2
Cc1ccc2nc(SCC(=O)Nc3cccc(Cl)c3)nc(=O)n2c1 | 3 | 1 | -14 | -6 | -6
Cc1cccc(CNC(=O)C2CCN(c3nn4cc(-c5ccc(F)cc5)nc4s3)CC2)c1 | . | 1 | . | . | 5
OCCC1CN(CCCc2ccccc2)CCN1Cc1ccc(F)cc1 (centres undefined) | -2 | 1 | 29 | -32 | -18
CCOC(=O)C1CCCN(Cc2ccc(OC)c(OCc3ccccc3)c2)C1 (centres undefined) | -5 | -1 | 45* | -3 | -21
CCCCOC(=O)c1ccc(Nc2ncnc3[nH]ncc23)cc1 | . | 0 | . | . | 12
Cc1ccc(Cn2c(CN3CCN(c4cccc(Cl)c4)CC3)nc3c2c(=O)n(C)c(=O)n3C)cc1 | . | 1 | . | . | 3
CCN(CC)CC#CCC(O)(c1ccccc1)c1ccc(Br)cc1 (centres undefined) | 0 | 0 | 34* | -20 | -20
CC(C)Oc1ccc(C2CC(=O)N(c3ccc(N(C)C)cc3)C2=O)cc1 (centres undefined) | -3 | 0 | 34* | -2 | -6
Cn1c2ccccc2c2c(C(=O)N3CCN(c4ccccn4)CC3)cn(C3CCCC3)c(=O)c21 | 0 | -1 | 31* | -22 | 29
CC(=O)c1ccc2c(c1)Nc1ccccc1S2 | ? | 0 | 7 | 52* | -3
CCc1ccccc1NC(=O)N1CCN(c2cc(-c3noc(C)n3)ccc2C)CC1 | . | . | . | . | -8
Cc1cn(S(=O)(=O)c2ccc(F)c(Cl)c2)cn1 | . | 0 | . | . | -2
COc1ccc(-n2nc([N+](=O)[O-])c(=NCc3ccc4c(c3)OCO4)n2O)cc1 | ? | -1 | -1 | 122* | -12
COc1ccc(CCNC(=O)c2cc3c(s2)-c2c(C)cccc2OC3)c(OC)c1 | . | 0 | . | . | -22
COc1cc(OC)cc(C(=O)NC(C(=O)NCc2ccccn2)C(C)C)c1 (centres undefined) | -3 | 1 | -4 | -8 | 7
O=C(OCn1nnc2ccccc2c1=O)c1ccco1 | 0 | 0 | -12 | -7 | -6
O=C(O)CSCCc1ccccn1 | -2 | -1 | 53* | -4 | -19
O=C(Nc1ccc(S(=O)(=O)NC2=NCCCCC2)cc1)c1ccc([N+](=O)[O-])s1 | 7 | 0 | -20 | 68* | -3
CN(Cc1ccccc1)C(=O)CN1CCN(C(c2ccccc2)c2ccccc2)CC1 | -8 | -2 | 51* | -35 | -28
c1ccc(C(c2nnnn2Cc2ccco2)N2CCN(c3nc4ccccc4s3)CC2)cc1 (centres undefined) | 0 | -1 | 12 | 26 | 30*
Clc1cc(Cl)c(OCc2nc(-c3ccccn3)no2)cc1Cl | -3 | 2 | -19 | -5 | -2
Cc1cccnc1NC(=O)CSc1nnc(Cc2ccccc2)o1 | -1 | 0 | 44* | -5 | -4
